# Values joined by “and” are separate entries in the source; they are usually repeats but may differ in a detail not shown here. Identical values can stand only once. Results filed as inconclusive are left out. A call without a number means that no potency is given here. A number with no mark means an inactive call. Active and inactive are the calls of the source. Calls come from the whole dose curve; as a rule, active = well fitted curve in the direction sought with a large enough effect; inconclusive = small, poorly fitted or top-dose-only effect, or another doubt; inactive = no such curve, though single readings can be large; an effect the other way counts as inactive or inconclusive.
# Legend:
# Tov-21-G = assay: Primary qHTS to identify gynecologic anti-cancer compounds using libraries of approved drugs and bioactive compounds (AID 1345084); conditions: Gynecologic cancer cell panel viability, ATPlite luminescence, 48 h; series mostly up to 57.5 µM; note: nearly all actives have a fitted effect of over 55% in size
# In short: (§1)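 Cell viability after 48 h drug treatment, ATPlite luminescence readout; five doses.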
# Tov112D = assay: as above; conditions: Gynecologic cancer cell panel viability, ATPlite luminescence, 48 h; series mostly up to 57.5 µM
# In short: as §1
# [1] = Drug repurposing screens with cells derived from glioblastoma tumor samples (AID 1345199); conditions: GBM patient neurospheres viability, ATP luminescence, 48 h; note: nearly all actives have a fitted effect of over 40% in size
# In short: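 Four patient lines of CD133+ GBM neurospheres were screened at several concentrations; hits were retested in those lines plus three slower-growing GBM lines, using 48-hour treatment and ATP-based viability.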
# [2] = at 45.9 µM (top of the series), tumour line B
# [3] = at 45.9 µM (top of the series), tumour line D
# [4] = at 46.1 µM (top of the series), tumour line C
# [5] = at 20 µM (top of the series), tumour line C
# Potency is the fitted concentration of half-maximal effect.
smiles,measurement,setting,value
Cc1c(C(=O)O)c(O)cc2c1C(=O)c1c(O)c([C@@H]3O[C@H](CO)[C@@H](O)[C@H](O)[C@H]3O)c(O)c(O)c1C2=O,Potency,Tov-21-G,inactive
same,Potency,Tov112D,inactive
same,"activity, negative = cell killing",[1]; [2],-25.2%
same,"activity, negative = cell killing",[1]; [3],-27.3%
same,"activity, negative = cell killing",[1]; [4],21.4%
O=C(O)Cc1ccc2c(c1)C(=O)c1ccccc1CO2,Potency,Tov-21-G,inactive
same,Potency,Tov112D,inactive
O=C(O)CC1CC(c2ccccc2)=NO1 (stereo unspecified),Potency,Tov-21-G,inactive
same,Potency,Tov112D,inactive
O=C(Nc1ccc2c(c1)CCN(Cc1ncn[nH]1)C2)c1ccccc1-c1ccc(C(F)(F)F)cc1,Potency,Tov-21-G,inactive
same,Potency,Tov112D,inactive
COC(=O)C1=C(C)NC(C)=C(C(=O)OCC(C)C)C1c1ccccc1[N+](=O)[O-] (stereo unspecified),Potency,Tov-21-G,inactive
same,Potency,Tov112D,inactive
same,"activity, negative = cell killing",[1]; [4],-13.4%
same,Potency,[1]; tumour line A,10 µM (active)
same,Potency,[1]; tumour line D,14.1 µM (active)
Fc1ccc2[nH]c(CN3CCN(c4ccccn4)CC3)cc2c1,Potency,Tov-21-G,inactive
same,Potency,Tov112D,inactive
CCCCN(CC)c1nc(C)nc2c1c(C)cn2-c1c(C)cc(C)cc1C,Potency,Tov-21-G,inactive
same,Potency,Tov112D,inactive
O=C(CS)Nc1ccccc1,Potency,Tov-21-G,inactive
same,Potency,Tov112D,inactive
same,"activity, negative = cell killing",[1]; [4],-39.6%
same,Potency,[1]; tumour line D,12.6 µM (active)
O=[N+]([O-])c1ccc(CNc2nc(NCc3cccc(C(F)(F)F)c3)nc3nc[nH]c23)cc1,Potency,Tov-21-G,inactive
same,Potency,Tov112D,inactive
CCNc1nc2c(ncn2[C@H]2C[C@H](O)[C@@H](CO)O2)c(=O)[nH]1,Potency,Tov-21-G,inactive
same,Potency,Tov112D,inactive
NS(=O)(=O)c1ccc(-n2nc(C(F)(F)F)cc2-c2ccc(Cl)cc2)cc1,Potency,Tov-21-G,inactive
same,Potency,Tov112D,inactive
CCCC(=O)OC[C@@H](OC(=O)CCC)[C@@H](OC(=O)CCC)[C@H](Cn1c2nc(=O)[nH]c(=O)c-2nc2cc(C)c(C)cc21)OC(=O)CCC,Potency,Tov-21-G,inactive
same,Potency,Tov112D,inactive
same,"activity, negative = cell killing",[1]; [4],-29.1%
same,Potency,[1]; tumour line A,8.91 µM (active)
same,Potency,[1]; tumour line D,12.6 µM (active)
CS(=O)(=O)c1ccc(-n2nc(C(F)(F)F)cc2-c2ccc(F)cc2)cc1,Potency,Tov-21-G,inactive
same,Potency,Tov112D,inactive
COC(=O)Nc1nc2ccc(C(=O)C3CC3)cc2[nH]1,Potency,Tov-21-G,1.41 µM (active)
same,Potency,Tov112D,1.58 µM (active)
Cc1ccc2c(n1)Oc1ccc(C(C)C(=O)OCC(=O)N(C)C)cc1C2 (stereo unspecified),Potency,Tov-21-G,inactive
same,Potency,Tov112D,inactive
same,"activity, negative = cell killing",[1]; [2],-2.21% and -4.54%
same,"activity, negative = cell killing",[1]; [3],-24.2% and -10.3%
same,"activity, negative = cell killing",[1]; [4],-14.5% and 2.44%
CNC(=O)c1c(I)c(NC(=O)CCCCC(=O)Nc2c(I)c(C(=O)O)c(I)c(C(=O)NC)c2I)c(I)c(C(=O)O)c1I,Potency,Tov-21-G,inactive
same,Potency,Tov112D,inactive
Cc1c(Nc2ncccc2C(=O)O)cccc1C(F)(F)F,Potency,Tov-21-G,inactive
same,Potency,Tov112D,inactive
same,"activity, negative = cell killing",[1]; [5],-8.1%
same,"activity, negative = cell killing","[1]; at 21.2 µM (top of the series), tumour line B",-18.2%
same,"activity, negative = cell killing","[1]; at 21.2 µM (top of the series), tumour line D",-22.5%
CCCCCCCC/C=C/C(=O)O,Potency,Tov-21-G,inactive
same,Potency,Tov112D,inactive
CN1[C@@H]2CC[C@H]1CC(OC(c1ccccc1)c1ccccc1)C2 (stereo partly specified),Potency,Tov-21-G,inactive
same,Potency,Tov112D,inactive
same,"activity, negative = cell killing",[1]; [2],-9.62%
same,Potency,[1]; tumour line A,7.08 µM (active)
NC(=O)C(c1ccccc1)(c1ccccc1)[C@@H]1CCN(CCc2ccc3c(c2)CCO3)C1,Potency,Tov-21-G,inactive
same,Potency,Tov112D,inactive
COc1cc2c3cc1Oc1cc(ccc1O)C[C@@H]1c4c(cc(OC)c(O)c4Oc4ccc(cc4)C[C@@H]3N(C)CC2)CC[N+]1(C)C,Potency,Tov-21-G,inactive
same,Potency,Tov112D,inactive
same,"activity, negative = cell killing",[1]; [2],1%
same,"activity, negative = cell killing",[1]; [3],-8.25%
same,"activity, negative = cell killing",[1]; [4],7.69%
O=Cc1ccc(O)c(O)c1O,Potency,Tov-21-G,inactive
same,Potency,Tov112D,inactive
COC(=O)C1=C(C)NC(C)=C(C(=O)OCC(C)=O)C1c1ccccc1[N+](=O)[O-] (stereo unspecified),Potency,Tov-21-G,inactive
same,Potency,Tov112D,inactive
c1ccc(CCNc2nc(-c3ccccc3)cs2)cc1,Potency,Tov-21-G,inactive
same,Potency,Tov112D,inactive
same,"activity, negative = cell killing",[1]; [2],-22.5%
same,Potency,[1]; tumour line A,14.1 µM (active)
COc1ccnc2c1CCCCC2S(=O)c1nc2ccccc2[nH]1 (stereo unspecified),Potency,Tov-21-G,inactive
same,Potency,Tov112D,inactive
CN(CCCOc1ccc(Cc2ccccc2)cc1)CCC(=O)O,Potency,Tov-21-G,inactive
same,Potency,Tov112D,inactive
O=C(Nc1ccc2[nH]ncc2c1)C1CCC1,Potency,Tov-21-G,inactive
same,Potency,Tov112D,inactive
Cc1nc2ccccc2n1Cc1ccc(Cl)cc1,Potency,Tov-21-G,inactive
same,Potency,Tov112D,inactive
C[N+]1(C)[C@@H]2CC(OC(=O)[C@H](CO)c3ccccc3)C[C@H]1[C@@H]1O[C@@H]12 (stereo partly specified),Potency,Tov-21-G,inactive
same,Potency,Tov112D,inactive
N=C1N=C(N)c2cc3ccccc3cc21,Potency,Tov-21-G,35.5 µM (active)
CC(C)(C)c1nnc(NS(=O)(=O)c2ccc(N)cc2)s1,Potency,Tov-21-G,inactive
same,Potency,Tov112D,inactive
COc1cc(NC(C)CCCN)c2ncccc2c1 (stereo unspecified),Potency,Tov-21-G,inactive
same,Potency,Tov112D,inactive
same,"activity, negative = cell killing",[1]; [5],6.33%
same,Potency,[1]; tumour line A,10 µM (active)
CCNC(=O)[C@H]1O[C@@H](n2cnc3c(N)nc(NCCc4ccc(CCC(=O)O)cc4)nc32)[C@H](O)[C@@H]1O,Potency,Tov-21-G,inactive
same,Potency,Tov112D,inactive

# Reference: PubChem BioAssay (NCATS)
